# Among all 64,000 compounds or so, about 2,200 (3.4%) were called active.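 How the source made its calls: active means calcium fluorescence response, raw or row-and-column corrected B-score, differing from the plate sample mean either way at a set confidence level, mostly lower; inactive means the rest.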 The sample as a whole holds a higher share of actives than the screen did.
# Molecular target: Muscarinic acetylcholine receptor M1 (Rattus norvegicus) (UniProt P08482)
# Experiment: blocks the rat M1 muscarinic receptor response to acetylcholine (AID 628)
# Conditions: CHO-M1 cells, Fluo-4 calcium, ACh EC80 antagonist mode; at 10 µM; stronger effect = lower value
# Chain of Muscarinic acetylcholine receptor M1 (Rattus norvegicus) (P08482 whole entry, looked up): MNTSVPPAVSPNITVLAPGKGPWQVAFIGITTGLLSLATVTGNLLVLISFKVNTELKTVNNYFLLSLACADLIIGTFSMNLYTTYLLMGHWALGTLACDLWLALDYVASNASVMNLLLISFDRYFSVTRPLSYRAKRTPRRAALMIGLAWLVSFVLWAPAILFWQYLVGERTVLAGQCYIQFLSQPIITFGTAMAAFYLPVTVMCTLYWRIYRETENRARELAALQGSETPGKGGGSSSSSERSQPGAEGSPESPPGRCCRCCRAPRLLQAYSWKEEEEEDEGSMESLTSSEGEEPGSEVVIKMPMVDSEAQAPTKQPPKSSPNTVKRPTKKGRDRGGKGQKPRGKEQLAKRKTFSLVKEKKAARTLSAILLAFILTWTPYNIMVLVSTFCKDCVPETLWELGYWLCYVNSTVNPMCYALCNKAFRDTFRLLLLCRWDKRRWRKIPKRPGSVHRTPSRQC
row,SMILES,B-score
1,COC(=O)COc1ccc2oc(=O)cc(C)c2c1,0.286 (inactive)
2,Cc1ccc(C)c(N(CC(=O)NCc2ccco2)C(=O)CCC(=O)Nc2ccccn2)c1,0.211 (inactive)
3,CN1CCN(c2ccc(NC(=O)COc3ccc(Cl)cc3Cl)cc2)CC1,-3.05 (active)
4,CCCN1C2=C(C(=O)CCC2)C(c2ccc(O)c(Br)c2)C2=C1CCCC2=O,0.273 (inactive)
5,CCN1C(=O)/C(=C2\SC(N3CCCCC3)=NC2=O)c2ccccc21,-3.91 (active)
6,O=C(C1CC1)N1CCN=C1SCc1ccc(Cl)cc1,0.588 (inactive)
7,CCN(c1ccc2c(c1)OCO2)S(=O)(=O)c1cc(Br)cc2c1N(C(=O)C1CC1)CC2,-0.598 (inactive)
8,CCN1C(=O)/C(=C\N2CCN(c3cccc(Cl)c3)CC2)SC1=S,0.609 (inactive)
9,C1=C(N2CCOCC2)/C(=C/c2nc3ccccc3[nH]2)CC1,0.998 (inactive)
10,O=S(=O)(c1ccc2ccccc2c1)N1CCN(S(=O)(=O)N2CCOCC2)CC1,1.15 (inactive)
11,COc1ccc(NC(C)=O)cc1NC(=O)CN1CCN(C2c3ccccc3-c3ccccc32)CC1,0.0245 (inactive)
12,O=S(=O)(CCc1nc2ccccc2o1)c1ccc(Cl)cc1,-2.24 (active)
13,CCn1cc(NC(=O)Nc2ccc(OC)c(OC)c2)c(C(N)=O)n1,-0.416 (inactive)
14,CSCCC(NC(N)=O)C(=O)N(C)CC(=O)Nc1ccc(C)cc1 (stereo not given),-0.414 (inactive)
15,COC(=O)c1cn(-c2ccccc2)nc1-c1cccnc1,-0.00204 (inactive)
16,C[C@H](NC(=O)OC(C)(C)C)c1nnc(SCC(=O)Nc2ccc(Br)cc2)o1,0.0617 (inactive)
17,Cn1c(=O)c(=O)n(C)c2cc(S(=O)(=O)NCCc3ccccc3)ccc21,0.991 (inactive)
18,COc1ccc(C2C(C(=O)Nc3ccccc3OC)=C(C)Nc3nnnn32)c(OC)c1 (stereo not given),-0.00786 (inactive)
19,O=C(NCCCN1CCCCCC1)C1CC(=O)N(C2CCCC2)C1 (stereo not given),-2.1 (active)
20,COC(=O)C(C)Sc1ccc2nnc(-c3cccc(F)c3)n2n1 (stereo not given),-0.0277 (inactive)
21,Cc1cccc(C)c1NC(=O)CCCSc1nnc(-c2ccco2)n1-c1ccccc1,0.509 (inactive)
22,COc1cccc(OCCOc2cccc(/C=N/n3cnnc3)c2)c1,-2.76 (active)
23,Cc1ccccc1Cn1c(=O)[nH]c2ccccc21,-1.7 (inactive)

row,SMILES,B-score
1,COCCNCCOCCOc1cccc(OC)c1,0.826 (inactive)
2,COc1cccc(-n2cc(C(=O)O)c3ccccc3c2=O)c1,1.31 (inactive)
3,O=C(CN1CCN(C2CCCCC2)CC1)Nc1ccccc1N1CCCCC1,-0.00297 (inactive)
4,CCOc1cccc(-c2nn3c(-c4ccccn4)nnc3s2)c1,-0.924 (inactive)
5,CCC(C)(C(=O)NC1CCCC1)N(C(=O)CNC(C)=O)c1ccc(C)cc1 (stereo not given),0.0894 (inactive)
6,Cc1nc2ccccc2c2oc(C(=O)NCC3CCCO3)cc12 (stereo not given),0.0181 (inactive)
7,CC(C)N1C(=O)C2C(C(=O)NC3CCCCC3)C3C=CC2(O3)C1C(=O)NC1CCCC1 (stereo not given),-0.055 (inactive)
8,CCOc1ccc(C(=O)Nc2cc(OC)ccc2OC)cc1,0.223 (inactive)
9,CC(=O)NCC(=O)N(C)C(C(=O)Nc1ccc2c(c1)OCCO2)c1ccccc1 (stereo not given),0.158 (inactive)
10,O=C1CCCN1CCCNc1ncnc2c1[nH]c1ccccc12,-0.26 (inactive)
11,COc1ccccc1N=C1SC(C)CN1C(=O)C1CCC1 (stereo not given),0.0033 (inactive)
12,CCOC(=O)C1CCCN(C(=O)C2CCN(c3nnc(-n4cccc4)s3)CC2)C1 (stereo not given),-0.147 (inactive)
13,Cc1noc(C)c1S(=O)(=O)NCCc1ccc(S(N)(=O)=O)cc1,0.287 (inactive)
14,Cn1c(CCN2CCCCCC2)nc2cc(NC(=O)Nc3ccccc3)ccc21,-12.1 (active)
15,Cc1cc2c(cc1C)NC(c1ccccn1)C1=C(CC(C)(C)CC1=O)N2 (stereo not given),2.52 (active)
16,Cc1ccc2cc3cc(C(=O)N4CCCCCC4)oc3nc2c1,-0.434 (inactive)
17,O=S(=O)(O)c1nc2ccccc2n1Cc1ccc(Cl)cc1,0.456 (inactive)
18,Clc1ccc(Nc2nc(-c3cccs3)cs2)nc1,-1.85 (inactive)
19,COc1cccc2sc(Nc3nc(C)c(C(C)=O)s3)nc12,-5.09 (active)
20,O=C(CSc1nnc2scc(-c3ccc(F)cc3)n12)NCc1ccco1,-0.509 (inactive)
21,CCC1(C)Cc2c(sc3nc4n(c(=O)c23)CCCS4)CO1 (stereo not given),-1.1 (active)
22,Cc1cc(N2C(=O)C(=O)/C(=C(/O)c3ccc(Cl)cc3)C2c2cccc(Br)c2)no1 (stereo not given),0.0445 (inactive)
23,Cc1cc(NCc2ccco2)n2c(nc3ccccc32)c1C#N,0.838 (inactive)

row,SMILES,B-score
1,Cc1cc(C)c(C#N)c(SCc2[nH]nc3c2C(c2ccccc2)C(C#N)=C(N)O3)n1 (stereo not given),0.363 (inactive)
2,CC(=O)Nc1ccc(NC(=O)CN2CCCC(C)C2)c(Cl)c1 (stereo not given),-1.15 (inactive)
3,O=c1c(-c2ccccc2)coc2c(CN3CCOCC3)c(O)ccc12,-0.686 (inactive)
4,CCOC(=O)Cn1c2c(c(-c3ccccc3OC)cc1=O)CCCC2,-0.0571 (inactive)
5,CCN1CCN(C(=O)CN(C)S(=O)(=O)c2ccc(OC)cc2)CC1,0.444 (inactive)
6,O=C(c1cn(-c2ccccc2)nc1-c1cccnc1)N1CCCCC1,0.615 (inactive)
7,CCOC(=O)C1(C(F)(F)F)N=C(N(C)C)OC(N(C)C)=N1,0.0434 (inactive)
8,COc1cc(C2C(C#N)=C(C)NC3=C2C(=O)CC(C)(C)C3)ccc1O (stereo not given),0.109 (inactive)
9,c1ccc(-c2cc(-c3nnc4sc(-c5ccccn5)nn34)[nH]n2)cc1,-2.66 (active)
10,CC(=O)N1CCN(c2cccc(C)c2C)CC1,0.482 (inactive)
11,Cc1c(C(=O)NCC2CCCO2)sc2nc(-c3ccccc3)cn12 (stereo not given),0.0376 (inactive)
12,COc1cc(OC)c(NC(=O)c2ccc(Br)o2)cc1Cl,0.263 (inactive)
13,Cc1cccn2c(=O)c3cc(C(=O)N4COCC4(C)C)n(C)c3nc12,-0.585 (inactive)
14,CN(C)CCCn1c(N)c(C#N)c2nc(C#N)c(C#N)nc21,-0.181 (inactive)
15,COC(=O)Nc1ccc(S(=O)(=O)N(C)CC(F)(F)C(F)F)cc1,0.467 (inactive)
16,Cc1cc(C)n(-c2nc(SCC(=O)N3CCCC3)c3c4c(sc3n2)CCCC4)n1,-2.83 (active)
17,O=C(Nc1ccncc1)c1c(F)cccc1F,-4.49 (active)
18,O=C(c1cccs1)N1CCCC(c2nc(-c3ccc(F)cc3)no2)C1 (stereo not given),-1.27 (inactive)
19,COc1cc(C2C(C(=O)Nc3ccc(F)cc3)=C(C)Nc3nc(CCCO)nn32)cc(OC)c1OC (stereo not given),0.464 (inactive)
20,N#Cc1ccc(OCCN2C(=O)NC3(CCSC3)C2=O)cc1 (stereo not given),0.213 (inactive)
21,Cc1cc(Cl)c(S(=O)(=O)NCc2cccnc2)cc1OCC(N)=O,0.63 (inactive)
22,CCOC(=O)CSc1nnc(NC(=O)c2cccc(S(=O)(=O)N3CCCC3)c2)s1,0.563 (inactive)
23,N#CC(C(=O)c1ccc(S(=O)(=O)N2CCCCCC2)cc1)c1nc2ccccc2[nH]1 (stereo not given),-4.04 (active)

row,SMILES,B-score
1,Cc1ccc(S(=O)(=O)C(C#N)c2nc3ccccc3nc2N2CCCC2)cc1C (stereo not given),0.0971 (inactive)
2,Cc1ccc(-n2ncc3c(N4CCN(c5ccc(F)cc5)CC4)ncnc32)c(C)c1,-0.0379 (inactive)
3,COc1ccc(CCNC(=O)CCn2c(=O)oc3ccccc32)cc1OC,0.0532 (inactive)
4,Cc1cccn2c(=O)c3cc(C#N)c(=NC(=O)c4cccnc4)n(CC4CCCO4)c3nc12 (stereo not given),-1.9 (active)
5,CC(C)c1nnc(NC(=O)C2CCCN2S(=O)(=O)c2ccc(Cl)cc2)s1 (stereo not given),0.566 (inactive)
6,COc1ccc(C(C)=O)cc1COC(=O)Cn1cnc2ccccc2c1=O,0.139 (inactive)
7,CCOC(=O)C1CCN(C(=O)C2CCN(S(=O)(=O)N3CCCC3)CC2)CC1,-0.822 (inactive)
8,CCOc1cc(S(=O)(=O)NCc2ccc3c(c2)OCO3)ccc1F,0.637 (inactive)
9,Nc1ccc(-n2nncc2-c2ccco2)cc1,0.0134 (inactive)
10,CCOC(=O)N1CCC(Nc2c(NCCN3CCN(c4cccc(Cl)c4)CC3)c(=O)c2=O)CC1,0.00829 (inactive)
11,COc1ccc(N2C(=O)c3cccc4cccc(c34)C2=O)nn1,0.203 (inactive)
12,Cn1c(C(=O)NCCCN2CCCCC2)cc2sccc21,-1.16 (inactive)
13,Cc1nc(NCCN)c(C#N)c2c1COC(C)(C)C2,0.614 (inactive)
14,CSc1nnc2c(n1)OC(c1ccsc1)N(C(C)=O)c1ccccc1-2 (stereo not given),-8.49 (active)
15,O=S(=O)(c1cccc(-c2nnc(SC(F)F)n2-c2ccccc2)c1)N1CCCCC1,0.56 (inactive)
16,CCCCCOC(=O)NCCOC(=O)Nc1ccc(C(=O)OCC)cc1,-2.48 (active)
17,Cc1ccc(S(=O)(=O)N2CCC(C(=O)N[C@@H](C)C(=O)NCc3ccccc3)CC2)cc1,0.328 (inactive)
18,O=C(CSc1nc2[nH]ncc2c(=O)n1-c1ccccc1)N1CCCc2ccccc21,0.281 (inactive)
19,CCOC(=O)c1c(-c2ccc(C)cc2C)csc1NC(=O)CSc1nnnn1C,-1.47 (active)
20,Cc1cc(=O)n2nc(N3CCCC(C(=O)N4CCN(C)CC4)C3)sc2n1 (stereo not given),-0.192 (inactive)
21,CCOC(=O)N1CC=C2C(C#N)=C(N)C(C#N)(C#N)[C@H](c3cccs3)[C@H]2C1,0.673 (inactive)

# — PubChem BioAssay AID628 (Vanderbilt High Throughput Screening Facility, 2007)
